Positions count from the first letter of the chain named. In all, about 16,000 sequences were measured (“ka relative to ugcaugu”: median about 0.096, highest 2% from about 0.35 on). Only a selection was taken, and the highest values are over-represented in it overall.
B1: GCCAUCG (DNA:RNA)
RNA: GGGAGACCGGAAUUCAGAUUGUCCGCCAUCGUUAAAUCCCGUCGUAGCCACCA
DNA 1: CAATCTGAATTCCGGTCTCCC
DNA 2: TGGTGGCTACGACGGGATT
B2: GUCAUAC (DNA:RNA)
RNA: B1 RNA with C26U, C30A, G31C
DNA 1: CAATCTGAATTCCGGTCTCCC
DNA 2: TGGTGGCTACGACGGGATT
B3: AUUUCGA (DNA:RNA)
RNA: GGGAGACCGGAAUUCAGAUUGUCCAUUUCGAUUAAAUCCCGUCGUAGCCACCA
DNA 1: CAATCTGAATTCCGGTCTCCC
DNA 2: TGGTGGCTACGACGGGATT
B4: AAACAAG (DNA:RNA)
RNA: B3 RNA with U26A, U27A, U28C, C29A, G30A, A31G
DNA 1: CAATCTGAATTCCGGTCTCCC
DNA 2: TGGTGGCTACGACGGGATT
B5: UAAUACC (DNA:RNA)
RNA: B3 RNA with A25U, U26A, U27A, C29A, G30C, A31C
DNA 1: CAATCTGAATTCCGGTCTCCC
DNA 2: TGGTGGCTACGACGGGATT
B6: AGCUAUA (DNA:RNA)
RNA: B3 RNA with U26G, U27C, C29A, G30U
DNA 1: CAATCTGAATTCCGGTCTCCC
DNA 2: TGGTGGCTACGACGGGATT
B7: AGUGGCA (DNA:RNA)
RNA: B3 RNA with U26G, U28G, C29G, G30C
DNA 1: CAATCTGAATTCCGGTCTCCC
DNA 2: TGGTGGCTACGACGGGATT
B8: CAAAUUG (DNA:RNA)
RNA: B1 RNA with G25C, C26A, C27A, C30U
DNA 1: CAATCTGAATTCCGGTCTCCC
DNA 2: TGGTGGCTACGACGGGATT
B9: GGGUGUC (DNA:RNA)
RNA: B3 RNA with A25G, U26G, U27G, C29G, G30U, A31C
DNA 1: CAATCTGAATTCCGGTCTCCC
DNA 2: TGGTGGCTACGACGGGATT
B10: GCGGGUG (DNA:RNA)
RNA: B1 RNA with C27G, A28G, U29G, C30U
DNA 1: CAATCTGAATTCCGGTCTCCC
DNA 2: TGGTGGCTACGACGGGATT
B11: GGGUGUG (DNA:RNA)
RNA: B1 RNA with C26G, C27G, A28U, U29G, C30U
DNA 1: CAATCTGAATTCCGGTCTCCC
DNA 2: TGGTGGCTACGACGGGATT
B12: CCGGGUG (DNA:RNA)
RNA: B1 RNA with G25C, C27G, A28G, U29G, C30U
DNA 1: CAATCTGAATTCCGGTCTCCC
DNA 2: TGGTGGCTACGACGGGATT
B13: GGGGGUG (DNA:RNA)
RNA: B1 RNA with C26G, C27G, A28G, U29G, C30U
DNA 1: CAATCTGAATTCCGGTCTCCC
DNA 2: TGGTGGCTACGACGGGATT
B14: GGGGGUC (DNA:RNA)
RNA: B1 RNA with C26G, C27G, A28G, U29G, C30U, G31C
DNA 1: CAATCTGAATTCCGGTCTCCC
DNA 2: TGGTGGCTACGACGGGATT
B15: GGUCUGG (DNA:RNA)
RNA: B1 RNA with C26G, C27U, A28C, C30G
DNA 1: CAATCTGAATTCCGGTCTCCC
DNA 2: TGGTGGCTACGACGGGATT
B16: ACUUCCA (DNA:RNA)
RNA: B3 RNA with U26C, G30C
DNA 1: CAATCTGAATTCCGGTCTCCC
DNA 2: TGGTGGCTACGACGGGATT
B17: CCAGGGC (DNA:RNA)
RNA: B3 RNA with A25C, U26C, U27A, U28G, C29G, A31C
DNA 1: CAATCTGAATTCCGGTCTCCC
DNA 2: TGGTGGCTACGACGGGATT
B18: AGUUAUG (DNA:RNA)
RNA: B3 RNA with U26G, C29A, G30U, A31G
DNA 1: CAATCTGAATTCCGGTCTCCC
DNA 2: TGGTGGCTACGACGGGATT
B19: ACCUUAA (DNA:RNA)
RNA: B3 RNA with U26C, U27C, C29U, G30A
DNA 1: CAATCTGAATTCCGGTCTCCC
DNA 2: TGGTGGCTACGACGGGATT
B20: CCCGCAU (DNA:RNA)
RNA: B1 RNA with G25C, A28G, U29C, C30A, G31U
DNA 1: CAATCTGAATTCCGGTCTCCC
DNA 2: TGGTGGCTACGACGGGATT
B21: CUUCACC (DNA:RNA)
RNA: B3 RNA with A25C, U28C, C29A, G30C, A31C
DNA 1: CAATCTGAATTCCGGTCTCCC
DNA 2: TGGTGGCTACGACGGGATT
B22: CGAGUAU (DNA:RNA)
RNA: B1 RNA with G25C, C26G, C27A, A28G, C30A, G31U
DNA 1: CAATCTGAATTCCGGTCTCCC
DNA 2: TGGTGGCTACGACGGGATT
B23: UGGUUCC (DNA:RNA)
RNA: B1 RNA with G25U, C26G, C27G, A28U, G31C
DNA 1: CAATCTGAATTCCGGTCTCCC
DNA 2: TGGTGGCTACGACGGGATT
B24: UGGUUGG (DNA:RNA)
RNA: B3 RNA with A25U, U26G, U27G, C29U, A31G
DNA 1: CAATCTGAATTCCGGTCTCCC
DNA 2: TGGTGGCTACGACGGGATT
B25: UGGUUUU (DNA:RNA)
RNA: B3 RNA with A25U, U26G, U27G, C29U, G30U, A31U
DNA 1: CAATCTGAATTCCGGTCTCCC
DNA 2: TGGTGGCTACGACGGGATT
B26: UGGUGGU (DNA:RNA)
RNA: B3 RNA with A25U, U26G, U27G, C29G, A31U
DNA 1: CAATCTGAATTCCGGTCTCCC
DNA 2: TGGTGGCTACGACGGGATT
B27: UGGUUUC (DNA:RNA)
RNA: B3 RNA with A25U, U26G, U27G, C29U, G30U, A31C
DNA 1: CAATCTGAATTCCGGTCTCCC
DNA 2: TGGTGGCTACGACGGGATT
B28: UGGUUGU (DNA:RNA)
RNA: B3 RNA with A25U, U26G, U27G, C29U, A31U
DNA 1: CAATCTGAATTCCGGTCTCCC
DNA 2: TGGTGGCTACGACGGGATT
B29: UGUUUGG (DNA:RNA)
RNA: B3 RNA with A25U, U26G, C29U, A31G
DNA 1: CAATCTGAATTCCGGTCTCCC
DNA 2: TGGTGGCTACGACGGGATT
B30: CUGGUUG (DNA:RNA)
RNA: B1 RNA with G25C, C26U, C27G, A28G, C30U
DNA 1: CAATCTGAATTCCGGTCTCCC
DNA 2: TGGTGGCTACGACGGGATT
B31: CCCCUGG (DNA:RNA)
RNA: B1 RNA with G25C, A28C, C30G
DNA 1: CAATCTGAATTCCGGTCTCCC
DNA 2: TGGTGGCTACGACGGGATT
B32: GUCCUGG (DNA:RNA)
RNA: B1 RNA with C26U, A28C, C30G
DNA 1: CAATCTGAATTCCGGTCTCCC
DNA 2: TGGTGGCTACGACGGGATT
B33: UGGUUUG (DNA:RNA)
RNA: B1 RNA with G25U, C26G, C27G, A28U, C30U
DNA 1: CAATCTGAATTCCGGTCTCCC
DNA 2: TGGTGGCTACGACGGGATT
B34: UGGUUCG (DNA:RNA)
RNA: B1 RNA with G25U, C26G, C27G, A28U
DNA 1: CAATCTGAATTCCGGTCTCCC
DNA 2: TGGTGGCTACGACGGGATT

What follows are binders tested against T1, RBFOX1 RRM RbFoxmut (Fox-RRM*) (Homo sapiens, UniProt Q9NWB1 109-208, R118D;E147R;N151S;E152T) (assay: EMSA; HiTS-Eq, 1 nM pool, 10 min; buffer printed only for the single-RNA assays: 10 mM Tris pH 7.5, 150 mM NaCl, 3.4 mM EDTA, 0.001% NP-40, 30 C). Settings: tags: His6 N-terminal (pET28a); label: 5' 32P.
T1 sequence: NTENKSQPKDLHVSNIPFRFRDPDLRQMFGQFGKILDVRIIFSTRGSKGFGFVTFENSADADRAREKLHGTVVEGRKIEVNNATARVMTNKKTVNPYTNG
Method in brief: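 Purified RbFox RRM (wild type or mutant) was equilibrated for 10 min in 50 µL with 1 nM of a 5′-radiolabelled pool of RNA with 7 randomized nucleotides, its flanks annealed to DNA oligonucleotides, across increasing protein concentrations. Free RNA was separated by 8% native PAGE, excised, reverse-transcribed, PCR-barcoded and sequenced on an Illumina HiSeq 2500. Relative association constants came from read-count changes of each variant against the control reaction, normalised to the cognate motif.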

Binder | binding signal
B1 | 0.0927 KA relative to UGCAUGU
B2 | 0.1 KA relative to UGCAUGU
B3 | 0.114 KA relative to UGCAUGU
B4 | 0.0927 KA relative to UGCAUGU
B5 | 0.0785 KA relative to UGCAUGU
B6 | 0.14 KA relative to UGCAUGU
B7 | 0.144 KA relative to UGCAUGU
B8 | 0.117 KA relative to UGCAUGU
B9 | 0.368 KA relative to UGCAUGU
B10 | 0.194 KA relative to UGCAUGU
B11 | 0.441 KA relative to UGCAUGU
B12 | 0.163 KA relative to UGCAUGU
B13 | 0.289 KA relative to UGCAUGU
B14 | 0.201 KA relative to UGCAUGU
B15 | 0.153 KA relative to UGCAUGU
B16 | 0.0542 KA relative to UGCAUGU
B17 | 0.102 KA relative to UGCAUGU

Binder | binding signal
B18 | 0.28 KA relative to UGCAUGU
B19 | 0.129 KA relative to UGCAUGU
B20 | 0.0703 KA relative to UGCAUGU
B21 | 0.0684 KA relative to UGCAUGU
B22 | 0.143 KA relative to UGCAUGU
B23 | 0.157 KA relative to UGCAUGU
B24 | 0.309 KA relative to UGCAUGU
B25 | 0.0956 KA relative to UGCAUGU
B26 | 0.161 KA relative to UGCAUGU
B27 | 0.183 KA relative to UGCAUGU
B28 | 0.396 KA relative to UGCAUGU
B29 | 0.302 KA relative to UGCAUGU
B30 | 0.458 KA relative to UGCAUGU
B31 | 0.0629 KA relative to UGCAUGU
B32 | 0.075 KA relative to UGCAUGU
B33 | 0.874 KA relative to UGCAUGU
B34 | 0.492 KA relative to UGCAUGU
